# From the supplement of paper PMC10849652
# About 7,900 targets were measured; listed, in parts, are those with a hit and a random draw of the rest. About 0.6% of all pairs of compound and target were hits. Values without a mark were called inactive.
# Columns and labels:
# Test in all cases: log2 fold change, soluble protein after heating vs DMSO (PISA); higher = thermal stabilisation; K562 cells, 10 uM, 30 min; active = over 0.2 and 3.5 SD of the protein, either way, in both replicates (recomputed)
# [1] = compound: CS(=O)(=O)c1ccc(-c2cnc(N)c(C(=O)Nc3ccccc3)n2)cc1
# Method in brief: (§1)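 For each measurement, 10 μM compound was applied for 30 min to K562 cells at 2×10^6 cells/mL. Aliquots were heated for 3 min across 48°C-58°C, pooled, and extracted in PBS with 0.5% NP-40 at 4°C; the supernatant after 21,000xg for 90 min was soluble protein. This was quantified by TMTpro 16plex LC-MS/MS with channel sums equalised, and thermal stability was reported relative to control samples from duplicates, on a log2 fold-change scale.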
# crizotinib = compound: C[C@@H](Oc1cc(-c2cnn(C3CCNCC3)c2)cnc1N)c1c(Cl)ccc(F)c1Cl [crizotinib]
# Method in brief: as §1
# [2] = compound: C[C@@H]1COCCN1C2=NC(=NC(=C2)C3(CC3)S(=O)(=O)C)C4=C5C=CNC5=CC=C4
# Method in brief: as §1
# gandotinib = compound: Cc1cc(Nc2cc(CN3CCOCC3)c3nc(C)c(Cc4ccc(Cl)cc4F)n3n2)n[nH]1 [gandotinib]
# Method in brief: as §1
# tozasertib = compound: Cc1cc(Nc2cc(N3CCN(C)CC3)nc(Sc3ccc(NC(=O)C4CC4)cc3)n2)n[nH]1 [tozasertib]
# Method in brief: as §1
# doramapimod = compound: Cc1ccc(-n2nc(C(C)(C)C)cc2NC(=O)Nc2ccc(OCCN3CCOCC3)c3ccccc23)cc1 [doramapimod]
# Method in brief: as §1
# bafetinib = compound: Cc1ccc(NC(=O)c2ccc(CN3CC[C@H](N(C)C)C3)c(C(F)(F)F)c2)cc1Nc1nccc(-c2cncnc2)n1 [bafetinib]
# Method in brief: as §1
# [3] = compound: Cc1cccc(CC(=O)N2CCc3c2ccc(-c2cn(C)c4ncnc(N)c24)c3F)n1
# Method in brief: as §1
# nilotinib = compound: Cc1cn(-c2cc(NC(=O)c3ccc(C)c(Nc4nccc(-c5cccnc5)n4)c3)cc(C(F)(F)F)c2)cn1 [nilotinib]
# Method in brief: as §1
# [4] = compound: Cc1nc(Nc2n[nH]c3c2CN(C(=O)N[C@H](CN(C)C)c2ccccc2)C3(C)C)c2sccc2n1
# Method in brief: as §1
# [5] = compound: Cc1ncc(-c2ccnc(Nc3ccc(S(C)(=O)=O)cc3)n2)n1C(C)C
# Method in brief: as §1
# tipifarnib = compound: Cn1cncc1[C@@](N)(c1ccc(Cl)cc1)c1ccc2c(c1)c(-c1cccc(Cl)c1)cc(=O)n2C [tipifarnib]
# Method in brief: as §1
# mubritinib = compound: FC(F)(F)c1ccc(/C=C/c2nc(COc3ccc(CCCCn4ccnn4)cc3)co2)cc1 [mubritinib]
# Method in brief: as §1
# [6] = compound: C[C@H](C1=CC=C(C=C1)C(=O)NC2=C3C=CNC3=NC=C2)N
# Method in brief: as §1
# duvelisib = compound: C[C@H](Nc1ncnc2nc[nH]c12)c1cc2cccc(Cl)c2c(=O)n1-c1ccccc1 [duvelisib]
# Method in brief: as §1
# [7] = compound: Cc1cc(SCc2sc(-c3ccc(C(F)(F)F)cc3)nc2C)ccc1OCC(=O)O
# Method in brief: as §1
# ispinesib = compound: Cc1ccc(C(=O)N(CCCN)[C@@H](c2nc3cc(Cl)ccc3c(=O)n2Cc2ccccc2)C(C)C)cc1 [ispinesib]
# Method in brief: as §1
# dasatinib = compound: Cc1nc(Nc2ncc(C(=O)Nc3c(C)cccc3Cl)s2)cc(N2CCN(CCO)CC2)n1 [dasatinib]
# Method in brief: as §1
# [8] = compound: Cn1cc(-c2ccc3c(c2)CCN3C(=O)Cc2cccc(C(F)(F)F)c2)c2c(N)ncnc21
# Method in brief: as §1
# [9] = compound: Cn1cc(-c2ccc3nnc(C(F)(F)c4ccc5ncccc5c4)n3n2)cn1
# Method in brief: as §1
# UniProt O00214, sequence (O00214 whole entry, looked up): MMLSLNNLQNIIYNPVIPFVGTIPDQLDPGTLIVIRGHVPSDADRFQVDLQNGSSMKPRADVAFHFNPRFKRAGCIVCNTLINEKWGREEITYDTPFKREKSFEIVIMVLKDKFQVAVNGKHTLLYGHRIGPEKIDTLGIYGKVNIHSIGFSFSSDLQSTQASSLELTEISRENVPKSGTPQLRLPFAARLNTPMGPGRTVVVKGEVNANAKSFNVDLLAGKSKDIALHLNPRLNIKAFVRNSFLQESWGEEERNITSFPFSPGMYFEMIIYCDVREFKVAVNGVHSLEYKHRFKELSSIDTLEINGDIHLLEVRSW
# UniProt Q9P244, sequence (Q9P244 whole entry, looked up): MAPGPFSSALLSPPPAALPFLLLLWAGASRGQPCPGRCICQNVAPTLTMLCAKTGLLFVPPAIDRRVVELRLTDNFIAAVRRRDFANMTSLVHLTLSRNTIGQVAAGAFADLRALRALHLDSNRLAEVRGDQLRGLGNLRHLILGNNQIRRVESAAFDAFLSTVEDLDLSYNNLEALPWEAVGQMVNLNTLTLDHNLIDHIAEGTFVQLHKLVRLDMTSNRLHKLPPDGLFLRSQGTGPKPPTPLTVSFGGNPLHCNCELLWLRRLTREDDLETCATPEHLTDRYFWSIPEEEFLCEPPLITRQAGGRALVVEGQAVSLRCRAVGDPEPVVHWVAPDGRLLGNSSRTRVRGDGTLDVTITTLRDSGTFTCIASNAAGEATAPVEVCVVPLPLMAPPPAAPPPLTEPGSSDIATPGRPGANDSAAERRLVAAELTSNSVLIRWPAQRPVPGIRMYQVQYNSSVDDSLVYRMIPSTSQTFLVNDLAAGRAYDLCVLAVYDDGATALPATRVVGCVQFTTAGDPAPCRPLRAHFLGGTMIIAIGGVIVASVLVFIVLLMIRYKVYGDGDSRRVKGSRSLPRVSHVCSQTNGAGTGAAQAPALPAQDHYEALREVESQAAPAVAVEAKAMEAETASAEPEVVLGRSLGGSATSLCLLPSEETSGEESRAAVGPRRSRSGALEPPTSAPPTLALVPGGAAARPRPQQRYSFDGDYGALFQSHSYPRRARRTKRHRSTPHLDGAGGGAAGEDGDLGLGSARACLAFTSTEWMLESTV
# UniProt O43513, sequence (O43513 whole entry, looked up): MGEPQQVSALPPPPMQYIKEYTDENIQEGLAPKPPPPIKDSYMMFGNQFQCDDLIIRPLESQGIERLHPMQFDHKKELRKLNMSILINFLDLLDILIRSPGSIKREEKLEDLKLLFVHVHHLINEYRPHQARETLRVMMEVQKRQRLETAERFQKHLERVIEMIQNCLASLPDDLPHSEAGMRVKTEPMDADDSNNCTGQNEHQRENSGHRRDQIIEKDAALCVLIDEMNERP
# UniProt Q71SY5, sequence (Q71SY5 whole entry, looked up): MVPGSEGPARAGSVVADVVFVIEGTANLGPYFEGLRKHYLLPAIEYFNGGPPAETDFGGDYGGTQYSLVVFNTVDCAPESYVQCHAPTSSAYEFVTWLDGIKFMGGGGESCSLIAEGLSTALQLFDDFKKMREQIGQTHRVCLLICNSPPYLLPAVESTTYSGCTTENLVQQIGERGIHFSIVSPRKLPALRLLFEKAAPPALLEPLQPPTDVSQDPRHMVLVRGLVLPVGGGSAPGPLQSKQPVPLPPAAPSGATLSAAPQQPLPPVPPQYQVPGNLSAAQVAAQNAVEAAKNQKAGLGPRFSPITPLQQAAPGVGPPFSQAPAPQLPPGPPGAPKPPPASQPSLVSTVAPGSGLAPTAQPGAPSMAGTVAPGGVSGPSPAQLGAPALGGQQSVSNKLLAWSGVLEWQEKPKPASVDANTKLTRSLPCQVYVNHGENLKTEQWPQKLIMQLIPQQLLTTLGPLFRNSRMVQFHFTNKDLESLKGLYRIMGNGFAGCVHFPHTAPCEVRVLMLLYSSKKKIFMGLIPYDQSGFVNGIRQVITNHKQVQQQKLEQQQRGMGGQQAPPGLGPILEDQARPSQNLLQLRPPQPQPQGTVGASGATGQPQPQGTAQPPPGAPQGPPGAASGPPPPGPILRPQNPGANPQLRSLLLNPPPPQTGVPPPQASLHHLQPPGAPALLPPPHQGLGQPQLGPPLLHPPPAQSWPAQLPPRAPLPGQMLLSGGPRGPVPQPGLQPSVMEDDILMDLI
# UniProt Q9Y5V3, sequence (Q9Y5V3 whole entry, looked up): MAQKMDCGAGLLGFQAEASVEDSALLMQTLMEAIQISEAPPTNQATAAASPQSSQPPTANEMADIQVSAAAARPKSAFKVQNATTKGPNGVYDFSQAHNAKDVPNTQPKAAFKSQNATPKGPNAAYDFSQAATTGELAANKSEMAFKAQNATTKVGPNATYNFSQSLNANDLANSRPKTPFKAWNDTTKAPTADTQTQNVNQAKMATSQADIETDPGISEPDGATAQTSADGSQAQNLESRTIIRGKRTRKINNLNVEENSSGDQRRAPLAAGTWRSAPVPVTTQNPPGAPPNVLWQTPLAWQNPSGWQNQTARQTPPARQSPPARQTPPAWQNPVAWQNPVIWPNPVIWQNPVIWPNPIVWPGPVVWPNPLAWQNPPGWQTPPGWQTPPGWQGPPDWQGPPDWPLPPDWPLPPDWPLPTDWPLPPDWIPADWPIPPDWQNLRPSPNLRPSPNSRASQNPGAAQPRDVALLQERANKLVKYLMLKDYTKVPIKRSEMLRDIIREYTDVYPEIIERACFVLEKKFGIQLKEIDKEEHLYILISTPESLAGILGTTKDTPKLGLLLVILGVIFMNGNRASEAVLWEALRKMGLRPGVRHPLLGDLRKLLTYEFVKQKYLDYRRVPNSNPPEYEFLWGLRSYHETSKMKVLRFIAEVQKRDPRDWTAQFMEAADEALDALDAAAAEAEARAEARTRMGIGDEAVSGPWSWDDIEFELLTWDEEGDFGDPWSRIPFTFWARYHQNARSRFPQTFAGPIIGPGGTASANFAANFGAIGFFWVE
# UniProt P07948, sequence (P07948 whole entry, looked up): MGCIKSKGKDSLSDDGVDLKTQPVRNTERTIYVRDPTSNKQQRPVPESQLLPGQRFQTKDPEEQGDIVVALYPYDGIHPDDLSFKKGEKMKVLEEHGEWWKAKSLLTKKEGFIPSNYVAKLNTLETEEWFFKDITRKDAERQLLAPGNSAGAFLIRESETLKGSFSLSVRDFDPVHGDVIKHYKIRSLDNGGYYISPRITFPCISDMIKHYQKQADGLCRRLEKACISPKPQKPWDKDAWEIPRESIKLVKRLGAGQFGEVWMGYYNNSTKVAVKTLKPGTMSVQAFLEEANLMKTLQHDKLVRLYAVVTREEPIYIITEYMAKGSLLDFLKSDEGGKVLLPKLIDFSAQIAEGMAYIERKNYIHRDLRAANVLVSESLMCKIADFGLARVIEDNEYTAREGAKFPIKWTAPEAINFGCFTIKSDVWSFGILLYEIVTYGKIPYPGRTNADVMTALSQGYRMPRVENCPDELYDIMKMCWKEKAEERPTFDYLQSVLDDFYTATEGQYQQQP
# UniProt Q7L590, sequence (Q7L590 whole entry, looked up): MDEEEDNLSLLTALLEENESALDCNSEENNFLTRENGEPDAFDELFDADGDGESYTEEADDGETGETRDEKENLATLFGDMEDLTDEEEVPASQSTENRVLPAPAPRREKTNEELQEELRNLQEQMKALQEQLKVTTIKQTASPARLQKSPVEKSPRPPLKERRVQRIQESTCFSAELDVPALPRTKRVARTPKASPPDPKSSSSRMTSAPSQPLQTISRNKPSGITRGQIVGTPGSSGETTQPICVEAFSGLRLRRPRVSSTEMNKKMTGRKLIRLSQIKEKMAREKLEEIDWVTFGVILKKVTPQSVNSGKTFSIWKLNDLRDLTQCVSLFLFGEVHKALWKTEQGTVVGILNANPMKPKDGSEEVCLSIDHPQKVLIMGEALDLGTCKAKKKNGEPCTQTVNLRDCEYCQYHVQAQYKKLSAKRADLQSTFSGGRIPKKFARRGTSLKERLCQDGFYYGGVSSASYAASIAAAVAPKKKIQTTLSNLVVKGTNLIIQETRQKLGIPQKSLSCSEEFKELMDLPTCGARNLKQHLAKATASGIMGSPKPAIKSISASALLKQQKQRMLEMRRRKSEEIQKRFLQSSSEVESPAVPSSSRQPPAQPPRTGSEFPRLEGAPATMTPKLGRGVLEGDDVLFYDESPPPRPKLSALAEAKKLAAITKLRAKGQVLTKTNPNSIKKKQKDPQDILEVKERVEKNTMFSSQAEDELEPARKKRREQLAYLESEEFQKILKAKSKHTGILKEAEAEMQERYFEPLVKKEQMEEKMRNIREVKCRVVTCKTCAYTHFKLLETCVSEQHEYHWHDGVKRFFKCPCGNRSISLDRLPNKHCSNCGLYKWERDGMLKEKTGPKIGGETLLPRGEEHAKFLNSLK
Target,log2 fold change [1],log2 fold change (crizotinib),log2 fold change [2],log2 fold change (gandotinib),log2 fold change (tozasertib),log2 fold change (doramapimod),log2 fold change (bafetinib),log2 fold change [3],log2 fold change (nilotinib),log2 fold change [4],log2 fold change [5],log2 fold change (tipifarnib),log2 fold change (mubritinib),log2 fold change [6],log2 fold change (duvelisib),log2 fold change [7],log2 fold change (ispinesib),log2 fold change (dasatinib),log2 fold change [8],log2 fold change [9]
MCM10 (UniProt Q7L590),-0.171,-0.015,-0.102,0.092,0.144,-0.01,0.182,-0.044,0.046,-0.001,-0.008,-0.155,0.09,–,–,–,–,–,–,–
MED25 isoform 3 (UniProt Q71SY5),0.061,0.021,–,0.19,0.136,0.085,0.09,0.217,-0.013,0.003,-0.09,0.054,-0.308,0,0.061,0.162,-0.018,-0.049,-0.071,0.076
LGALS8 isoform 2 (UniProt O00214),-0.002,-0.023,-0.255,-0.144,0.016,0.146,0.107,0.079,–,–,–,–,-0.186,0.323,-0.223,0.204,–,0.013,-0.253,–
MAGED1 isoform 2 (UniProt Q9Y5V3),-0.012,–,0.096,–,–,–,–,–,-0.035,-0.008,-0.082,-0.104,–,0.205,0.05,-0.008,–,0.057,0.111,–
MED12 isoform 2 (UniProt Q93074),-0.088,-0.088,0.207,-0.009,0.012,0.095,-0.112,0.044,-0.038,0.068,-0.058,-0.071,-0.103,–,0.068,0.048,-0.117,-0.24,–,0.003
MED7 (UniProt O43513),-0.03,0.11,-0.031,–,0.004,-0.199,0.191,–,-0.029,-0.041,0.094,0.271,–,-0.081,-0.046,0.049,0.017,-0.063,-0.05,0.069
ILF3 (UniProt Q12906),-0.152,-0.201,-0.284,–,–,0.026,0.084,–,-0.065,0.167,0.364,–,-0.074,–,–,–,–,–,–,–
MARK2 (UniProt E9PC69),0.068,-0.323,-0.049,–,-0.263,0.119,0.116,–,-0.007,-0.451,-0.031,-0.215,–,0.15,-0.181,0.12,-0.232,-0.158,-0.038,-0.088
LRFN1 (UniProt Q9P244),0.108,-0.006,-0.15,–,-0.042,-0.09,-0.017,–,–,–,–,-0.026,–,-0.198,0.038,0.009,0.102,-0.129,0.178,0.011
LYN isoform 2 (UniProt P07948),-0.791 (active),-0.211,-0.281,–,–,0.159,–,–,-0.001,-0.418,-0.006,0.075,–,-0.294,–,–,–,–,0,–
MAML1 (UniProt Q92585),-0.022,0.074,0.053,–,–,-0.038,–,–,–,–,–,–,–,-0.056,–,–,-0.006,–,0.087,-0.009
